Structures are written as SMILES. Where “and” joins values, the source holds several entries; their conditions need not be identical. Equal entries are not always repeated. The panel holds about 83,000 compounds, 20% with a hit somewhere; the sample as a whole holds those more often.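 Single-dose data. Exposure time 48 hours. Values below 10 considered active.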 A number with no mark means an inactive call. Calls of active or inactive are those of the source.

This test concerns MDA-MB-468 breast. The test can be described thus: NCI-60 one-dose screen, 48 h (100 = growth as untreated, 0 = no growth, -100 = all killed). As to conditions: 10 µM unless noted.
As to `CC(=O)Oc1ccc(O)cc1`, the growth was 95.5%.
The same measure for `NC(=O)CSSCC(N)=O`: 105%.
With `CN(C)S(=O)(=O)c1ccc(-c2nc(C(Cl)Cl)nc3cc(-c4ccc(F)cc4)nn23)cc1` the figure was -46.2% (active); with `C[N+](C)=c1ccc2nc3c(cc(Nc4ccccc4)c4ccccc43)oc-2c1`, -14.8% (active); with `CCOC(=O)c1c(C)nc2c(c1N)C(=O)C(=O)N2Cc1ccc(OC)cc1`, 95%.
On to `CC(C)(C)NC/C(=C\c1ccccc1)C(=O)c1ccccc1`, for which the growth is -50.5% (active).
With `O=[N+]([O-])c1ccccc1N(S(=O)(=O)c1ccccc1)S(=O)(=O)c1ccccc1` the figure was 106% and 90%; with `Cc1ccccc1CNc1ccc(N2CCOCC2)cc1`, 97.8%; with `Oc1[nH]c2cc(Cl)ccc2c1/C=c1/ccc2c(c1)N=C(c1cc(F)cc(F)c1)N=2`, -19.6% (active).
The same measure for `CCCCCN1C=C/C(=C\C(=O)N(C)c2ccccc2Br)c2ccccc21`: 71.2%; for `CC(C)(C)n1cc(-c2ccnc(NCCCNS(=O)(=O)c3ccccc3)c2)c(-c2ccccc2)n1`: 25.1%.
For the compound `O=C1[C@@H](OS(=O)(=O)CC(F)(F)F)[C@H](c2ccc(F)cn2)N1c1cc2c3ccccc3ccc2c2ccccc12`, the growth is 89.4%.
With `Nc1[nH]n2cc(-c3ccc(F)cc3)nc2c1N=Nc1ccc(S(N)(=O)=O)cc1` the figure was 83.4%; with `N=c1ccc2nc3c(cc(N)c4ccccc43)oc-2c1`, -78.4% (active); with `COc1ccc(/C(=N\N=C(N)N)c2ccc(Cl)cc2)cc1OC`, 52.8%.
On to `O=C(Nc1cccc(F)c1)c1cc(=O)[nH]c2cc(Br)ccc12`, for which the growth was 55.3%.
With `c1ccc2[nH]c(-c3cc(-c4ccc5c(c4)OCO5)n[nH]3)nc2c1` the figure was 51.2%; with `O=c1[nH]c(=S)[nH]c(O)c1/C=C1\C=Nc2ccccc21`, 103%.
With `c1ccc(Sc2ccccc2)cc1` the figure was 102%; with `S=C(Nc1ccc(Cl)cc1)Nc1ccc(Cl)cc1` (tested in a mixture with another compound), -16.6% (active).
On to `COc1ccc(N2CCN(C(=O)c3sc4nc(C)c(Br)c(C)c4c3N)CC2)cc1`, for which the growth is 109%.
With `CS(=O)(=O)c1ccc(-c2nc3ccccn3c2C=Nc2ccc(Cl)cc2)cc1` the figure was 98.1%.
With `c1ccc2c(c1)CN(CCCN1CCOCC1)C2` the figure was 89.7%.
The same measure for `Cc1cc(Cl)cc(CN(Cc2ccccc2)Cc2c(O)ccc3ccccc23)c1O`: 102%.
For the compound `COC(=O)c1cc2c3c(cc(O)c2[nH]1)N(C(=O)C1Cc2cc(OC)c(OC)c(OC)c2N1)CC3CCl` (stereo not given), the growth was -41.8% (active).
With `O=C1/C(=C/N2N=C(c3ccc4ccccc4c3)CC2c2ccccc2O)SC(=S)N1c1cccnc1` (stereo not given) the figure was 7.52% (active); with `CCN(CC)CCC(=O)c1ccc(OC)c2ccccc12`, 49.7%.
The same measure for `C=C1CC[C@@H]2[C@](C)(COC(C)=O)[C@H](OC(C)=O)CC[C@@]2(C)[C@@H]1CC(Nc1ccc(S(=O)(=O)Nc2nc(C)cc(C)n2)cc1)C1=CCOC1=O` (stereo not given in full): 41%; for `Cc1cc(Cl)cc(NS(=O)(=O)c2ccc(-c3cnc(C4CC4)o3)cc2)c1`: 11.3%.
With `COc1ccccc1Nc1nnc(-c2ccc(Cl)cc2)o1` the figure was 14%.
With `COc1ccc(-c2nc(-c3nc4cc(Cl)c(F)cc4[nH]3)c3ccccn23)cc1`, the growth is 54.6%.
The same measure for `Cc1csc(-c2ccc3c(c2)COC3(CCCN(C)C)c2ccc(F)cc2)c1` (stereo not given): 31.1%; for `CN(C)CCOc1nc2c3ccncc3cc(-c3cccc(Cl)c3)c2c2cnccc12`: 38.3%; for `CC(C)C1=NOC(=O)C1=Cc1cn(-c2ccccc2)nc1-c1ccc(F)cc1`: 73.4%.
With `Cn1nc(-c2ccc(Cl)cc2)nc2c(=O)n(C)c(=O)nc1-2` the figure was -73.2% (active).
The same measure for `NC(CC(=O)O)C(=O)OCc1ccccc1` (stereo not given): 89.4%; for `C[C@H]1[C@H](C)CC[C@]2(C(=O)NCC#CCN3CCN(C)CC3)CC[C@]3(C)C(=CC[C@@H]4[C@@]5(C)Cc6c([nH]c7ccccc67)C(C)(C)[C@@H]5CC[C@]43C)[C@H]12`: 90.1%; for `CC/C(=C(/c1ccc(Cl)cc1)c1ccc(OCCN)cc1)c1ccccc1`: 88.8%.
On to `FC(F)(F)c1cccc(Nc2nc(-c3ccccc3)nc3ncccc23)c1`, for which the growth is -21.7% (active).
With `CCOC(=O)c1c(Nc2ccccc2)nn2c(N)c(C#N)c(-c3ccc(F)cc3)nc12` the figure was 82.5%.

The record behind these values is PubChem BioAssay (NCI).
